PKA kinase inh = inhibitors of human PKA kinase activity, primary screen, biochemical, ATP-depletion luminescence, Kemptide substrate | PKA Kemptide phosphorylation, Kinase-Glo ATP luminescence | inhibition, % at 6 µM | 0.1% of 65,000 active;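 active = inhibition above the screen-wide mean inhibition plus 3 SD, cut at about 21% in these data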
CatS inh = inhibitors of human cathepsin S, biochemical, compound mixtures; P25774; recombinant cathepsin S, AMC dipeptide fluorescence, pooled mixtures; inhibition, %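 (tested at 5 µM per compound within 10-compound mixtures)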; 0.06% of 62,000 active; in the data active = inhibition above about 32%, passing the limit was not always enough;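 note: 0% = enzyme without compound and 100% = blank without enzyme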
Target sequence (P25774 115-331 limits assumed): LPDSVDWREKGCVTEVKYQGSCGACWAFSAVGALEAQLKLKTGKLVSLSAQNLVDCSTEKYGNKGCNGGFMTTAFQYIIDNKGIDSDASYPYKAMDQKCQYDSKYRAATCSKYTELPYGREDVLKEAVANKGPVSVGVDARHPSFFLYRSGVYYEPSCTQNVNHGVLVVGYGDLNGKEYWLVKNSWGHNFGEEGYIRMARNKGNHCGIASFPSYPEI
CatB mixtures = cathepsin B inhibitors from pooled compounds, primary screen, biochemical, compound mixtures, AMC fluorescence. Purified cathepsin B, AMC dipeptide fluorescence. 0.06% of 62,000 active. inhibition, %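 (ten-compound pools at 5 µM per compound and 50 µM total)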. P07858; in the data active = inhibition above about 22%, passing the limit was not always enough;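 note: 0% = enzyme without compound and 100% = no enzyme blank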
CatB inh = human cathepsin B inhibitors, primary screen, biochemical, fluorogenic substrate | P07858 | purified cathepsin B, fluorescence | inhibition, %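 (tested at 10 µM)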 | 0.1% of 63,000 active | AID 453, 2006; in the data active = inhibition above about 21%;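 note: 0% = enzyme with no compound and 100% = no enzyme blank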
CatL inh = inhibitors of human cathepsin L, biochemical; Procathepsin L (Homo sapiens), P07711; purified cathepsin L, fluorogenic substrate, fluorescence; inhibition, %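 (tested at 10 µM)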; 0.17% of 58,000 active; in the data active = inhibition above about 45%;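 note: 0% = enzyme with no compound and 100% = no enzyme blank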
ROCK2 inh = inhibitors of human ROCK2 kinase, primary screen, biochemical, high-throughput, luminescence. Rho-associated protein kinase 2 (Homo sapiens), O75116. purified ROCK2, Kinase-Glo ATP depletion luminescence. inhibition, % at 6 µM. 0.35% of 60,000 active. AID 604, 2007;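 active = inhibition above the screen-wide mean inhibition plus 3 SD, cut at about 18% in these data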;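 note: plate controls were DMSO wells for no effect and Y-27632 control wells after no-enzyme background subtraction for full effect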
An asterisk follows results filed as active. Compounds with a hit are over-represented: about 0.51% of the library has one in this group of screens.

How did N#Cc1c(/N=C/c2cccs2)sc2c1CCCCC2 do in these assays?
PKA kinase inh: 6.3; CatS inh: 23.6; CatB mixtures: 5.6; CatB inh: 6.8; CatL inh: 3.8; ROCK2 inh: 25.4*

What do the screens show for `COc1cccc(OC)c1C(=O)Nc1ccc(CN2CCOCC2)cc1`?
PKA kinase inh: 9.7; CatS inh: -1.2; CatB mixtures: -7.3; CatB inh: 2.3; CatL inh: -7.0; ROCK2 inh: 5.1

Results for O=C(CSc1ncc(-c2ccc(F)cc2)[nH]1)Nc1cccc(O)c1 ?
PKA kinase inh: 9.1; CatS inh: -2.5; CatB mixtures: 4.1; CatB inh: 4.3; CatL inh: 6.0; ROCK2 inh: 24.9*

How did Nc1cc(OC(=O)c2cccs2)nn1S(=O)(=O)c1ccccc1 do in these assays?
PKA kinase inh: 7.1; CatS inh: -1.8; CatB mixtures: 68.8*; CatB inh: 75.7*; CatL inh: 2.9; ROCK2 inh: 9.6

What do the screens show for `CC1CCc2cc(F)cc3c(O)c(C(=O)Nc4cnccn4)c(=O)n1c23` (stereo not given)?
PKA kinase inh: 1.8; CatS inh: -32.1; CatB mixtures: -4.2; CatB inh: 7.6; CatL inh: 10.1; ROCK2 inh: -11.0

What do the screens show for `Cc1nn(-c2ccccc2)c(OC(=O)c2cccs2)c1S(=O)(=O)c1ccccc1`?
PKA kinase inh: -4.1; CatS inh: 8.1; CatB mixtures: -5.0; CatB inh: 0.4; CatL inh: 11.6; ROCK2 inh: -0.5

How did CN(C)/C=N/c1sc2c(c1C#N)CCC2 do in these assays?
PKA kinase inh: 3.8; CatS inh: 2.2; CatB mixtures: -1.1; CatB inh: 3.0; CatL inh: 10.1; ROCK2 inh: 3.7

How did CCN(CC)c1ccc(NC(=O)C2CCCN(S(=O)(=O)c3cccnc3)C2)c(C)c1 (stereo not given) do in these assays?
PKA kinase inh: -5.1; CatS inh: 2.5; CatB mixtures: -10.3; CatB inh: 0.8; CatL inh: 3.1; ROCK2 inh: -0.1

Results for CC(=O)CCc1c(C)c2cccc(C)c2[nH]c1=O ?
PKA kinase inh: 6.8; CatS inh: -1.4; CatB mixtures: 0.2; CatB inh: 3.4; CatL inh: 104.5*; ROCK2 inh: 4.3

How did CCOC(=O)CSc1nc(-c2cccs2)nc2c1c(=O)n(C)c(=O)n2C do in these assays?
PKA kinase inh: -0.8; CatS inh: 39.1; CatB mixtures: 1.7; CatB inh: 3.1; ROCK2 inh: 3.3

What do the screens show for `Nc1cc(OC(=O)c2cccs2)nn1S(=O)(=O)c1ccc(F)cc1`?
PKA kinase inh: 10.9; CatS inh: -1.5; CatB mixtures: 55.3*; CatB inh: 55.6*; CatL inh: -3.3; ROCK2 inh: 5.2

How did Cc1cc(SCC#N)n2nc(C)c(-c3ccccc3)c2n1 do in these assays?
PKA kinase inh: -2.1; CatS inh: 0.6; CatB mixtures: -2.9; CatB inh: 1.4; CatL inh: 47.6*; ROCK2 inh: -5.5

How did O=C(CC(c1ccccc1)c1ccco1)N1CCOCC1 (stereo not given) do in these assays?
PKA kinase inh: 0.8; CatS inh: 59.4*; CatB mixtures: 6.7; CatB inh: 8.4; CatL inh: 18.5; ROCK2 inh: -9.6

What do the screens show for `Cc1cc(N2CCCCC2)n2nc(C)c(-c3ccccc3)c2n1`?
PKA kinase inh: 4.7; CatS inh: -2.3; CatB mixtures: 2.4; CatB inh: 1.6; CatL inh: -16.2; ROCK2 inh: 5.0

Results for O=C(CCCCn1c(=O)[nH]c2ccsc2c1=O)NCc1cccnc1 ?
PKA kinase inh: 7.7; CatS inh: 2.0; CatB mixtures: 25.2*; CatB inh: 0.5; CatL inh: -1.4

What do the screens show for `Clc1ccc(OCCN2CCN(c3ncnc4sccc34)CC2)cc1`?
PKA kinase inh: 36.1*; CatS inh: -1.5; CatB mixtures: 7.0; CatB inh: 4.1; CatL inh: 2.9; ROCK2 inh: 10.0

What do the screens show for `CCCc1[nH]nc2c1C1(C(=O)N(C(C)C)c3ccccc31)C(C#N)=C(N)O2` (stereo not given)?
PKA kinase inh: -4.4; CatS inh: -2.3; CatB mixtures: -0.5; CatB inh: 2.1; CatL inh: 4.8; ROCK2 inh: 2.4
